Source: PubChem BioAssay (NCI)
About 83,000 compounds went through this panel and 20% of them were active in at least one assay; those are over-represented in the sample as a whole.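 Single-dose data. Exposure time 48 hours. Values below 10 considered active.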 Unmarked numbers belong to inactive results. Active and inactive are the calls of the source.

Legend:
Experiment in all cases: NCI-60 one-dose screen, 48 h (100 = growth as untreated, 0 = no growth, -100 = all killed)
[1] = test system: SK-MEL-2 melanoma; details: 10 µM unless noted
[2] = test system: EKVX NSCLC; details: 10 µM unless noted
[3] = test system: SN12C renal; details: 10 µM unless noted
[4] = test system: UO-31 renal; details: 10 µM unless noted
[5] = test system: TK-10 renal; details: 10 µM unless noted
[6] = test system: ACHN renal; details: 10 µM unless noted
[7] = test system: A498 renal; details: 10 µM
[8] = test system: HL-60(TB) leukemia; details: 10 µM unless noted
[9] = test system: CCRF-CEM leukemia; details: 10 µM unless noted
[10] = test system: MOLT-4 leukemia; details: 10 µM unless noted
[11] = test system: SR leukemia; details: 10 µM unless noted
[12] = test system: RPMI-8226 leukemia; details: 10 µM unless noted
[13] = test system: OVCAR-8 ovarian; details: 10 µM unless noted
[14] = test system: OVCAR-5 ovarian; details: 10 µM unless noted
[15] = test system: OVCAR-4 ovarian; details: 10 µM unless noted
[16] = test system: SK-OV-3 ovarian; details: 10 µM unless noted
[17] = test system: IGROV1 ovarian; details: 10 µM unless noted
[18] = test system: OVCAR-3 ovarian; details: 10 µM unless noted
[19] = test system: HS 578T breast; details: 10 µM unless noted
[20] = test system: CAKI-1 renal; details: 10 µM unless noted

| SMILES | growth [1] | growth [2] [%] | growth [3] [%] | growth [4] | growth [5] | growth [6] | growth [7] | growth [8] | growth [9] | growth [10] | growth [11] | growth [12] | growth [13] | growth [14] | growth [15] [%] | growth [16] [%] | growth [17] | growth [18] | growth [19] | growth [20] [%] |
| --- | --- | --- | --- | --- | --- | --- | --- | --- | --- | --- | --- | --- | --- | --- | --- | --- | --- | --- | --- | --- |
| C/C(CC(C)(C)N1CC1)=N\NC(=O)Nc1cccc2ccccc12 | 72.9% | 78.5 | 63.3 | 57.9% | 61.3% | 42.3% | 59.3% | 77.6% | 82.3% | 12.2% | 20.9% | 72.7% | 44.1% | 100% | 55.8 | 79.3 | 38.8% | 48.3% | 79.8% |  |
| Brc1ccc2c(c1)c(-c1nc(-c3c[nH]c4ncccc34)cs1)cn2CCN1CCOCC1 | 80% | 43.5 | 71.5 | 35.8% | 74.1% | 55.2% | 88.7% | 71% | 45.8% | 41.3% | 59.7% | 40.1% | 45.6% | 76.9% | 57.3 | 84.8 | 29.5% | 72.9% | 66.8% |  |
| COC(=O)N[C@H]1CCc2c(Br)c(OC)c(OC)c(OC)c2-c2ccc(SC)c(=O)cc21 | 29.4% | 46 | 25.1 | 18.2% | 41.6% | 26.7% |  |  | 3.65% (active) | 3.15% (active) | -9.73% (active) | -3.46% (active) | 14.8% | 35.9% | 24.7 | 33.1 | 9.6% (active) | -40.5% (active) | 1.22% (active) | 13.7 |
| COC(=O)[C@@H](C)C[C@H](Cc1ccccc1)NC(=O)c1nc([C@@H](C[C@H](C(C)C)N(C)C(=O)[C@@H](NC(=O)[C@H]2CCCCN2C)C(C)C)OC(C)=O)sc1C | 26.5% | 33.9 | 18.3 | 44.5% | 31.1% | 24.5% | -19.3% (active) | -43.5% (active) | 7.82% (active) | 11.1% | 4.24% (active) | 18.2% | 15% | 41.4% | 50.6 | 29.9 | 22.7% | -37.8% (active) | 13.7% |  |
| COc1cc2c(cc1OCCCn1c(-c3ccccn3)nc3ccccc31)N=C[C@@H]1CCCN1C2=O | -71.1% (active) | 43.3 | 26 | -53.7% (active) | -20.8% (active) | -64.9% (active) | -72.1% (active) | -21.7% (active) | 5.34% (active) | 8.22% (active) | 3.55% (active) | -37.5% (active) | 25.5% | 2.58% (active) | 15.6 | 30.8 | -62.3% (active) | 2.94% (active) | -2.53% (active) |  |
| O=[N+]([O-])c1c(Br)sc(Br)c1[N+](=O)[O-] | -20.9% (active) | 72.5 | 30 | -65.7% (active) | -78.3% (active) | -56.4% (active) | 111% | -11.2% (active) | -18.9% (active) | -3.6% (active) | -5.81% (active) | 16.7% | 5.21% (active) | 76.3% | 30.9 | 98.7 | 3.28% (active) | -62.4% (active) |  |  |
| COC(=O)[C@@H](NC(=O)c1cn(CCC2CCCCC2)c2ccccc12)C(C)(C)C | 78.1% | 58.6 | 65.7 | 39.2% | 77.8% | 59.5% | 84.2% | 60% | 72% | 64.3% | 61.3% | 64.9% | 77.7% | 82% | 68.7 | 79.2 | 62.3% | 77.4% | 83.9% |  |
| Cc1cc(N(CCCl)CCCl)ccc1C=Nc1cccnc1 | 101% | 104 | 57.2 | 70.3% | 56.1% | 48.3% | -72.3% (active) | 41.4% | 61.4% | 52.1% | 43.9% | 78.3% | 78.2% | 28.2% | 80.6 | 61.3 | 99.2% | 87.5% | 113% |  |
